Sampled rows, rich in hits. Any-hit rate of the full collection: about 2.3%.
Tau fluor counter = Counterscreen qHTS for Inhibitors of Tau Fibril Formation, Fluorescence Polarization. tau K18 P301L Alexa594 fluorescence, heparin fibrillization. Potency, µM (highest dose often 57.7 µM), for inactives: at the top dose activity change, negative = decrease. actives 0.93% (n = 280,000). AID 1463, 2008; note: potency is the fitted concentration of half-maximal effect; nearly all actives have a fitted effect of over 55% in size
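Human tau K18 P301L (15 uM unlabeled, 0.24 uM Alexa 594-labeled) in 100 mM sodium acetate pH 7 with 20 uM heparin, 6 hr at 37 C. ThT 30 uM added, 1 hr ambient; Alexa 594 FP and total fluorescence read at 555/632 nm.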
FBPA coupling cs = qHTS Assay for Inhibitors of Fructose-1,6-bisphosphate Aldolase from Giardia Lamblia: Coupling assay counterscreen; activity change, negative = inhibition, % at 58.2 µM, hits read low; coupling enzyme system counterscreen, AmpLite Red fluorescence; actives 0.67% (n = 290,000); AID 2472, 2010; in the data active = activity change below about -30%
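Fluorescence at 525 nm excitation and 598 nm emission measured inhibition of the coupled detection system without aldolase. Compounds (at 57.5 uM final) were preincubated 10 min at room temperature with coupling enzyme reagent before a 20 min substrate/AmpLite Red step.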
Tau fibril ThT = qHTS for Inhibitors of Tau Fibril Formation, Thioflavin T Binding; Microtubule-associated protein tau (Homo sapiens), P10636; recombinant tau K18 P301L (four-repeat tau fragment), heparin-induced fibrillization, ThT fluorescence; Potency, µM (titrated, usually from 57.4 µM), for the others: at the top dose activity, negative = inhibition, most hits filed as inhibitors; actives 2.1% (n = 270,000); AID 1460, 2008; note: potency is the fitted concentration of half-maximal effect; nearly all actives have a fitted effect of over 55% in size
Target sequence (P10636 561-689 P618L limits assumed): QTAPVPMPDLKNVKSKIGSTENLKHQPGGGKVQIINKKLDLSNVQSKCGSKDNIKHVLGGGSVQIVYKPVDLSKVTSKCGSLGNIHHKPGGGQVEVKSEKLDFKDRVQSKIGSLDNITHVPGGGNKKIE
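K18 P301L tau (15 uM + 0.24 uM Alexa 594-tagged), heparin 20 uM, NaOAc pH 7, 6 h 37 C; ThT 30 uM, 1 h RT, ex 450/em 510 nm.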
USP1 inh = Inhibitors of USP1/UAF1: Primary Screen. Ubiquitin carboxyl-terminal hydrolase 1 (Homo sapiens), O94782. recombinant USP1/UAF1, Ub-Rhodamine cleavage fluorescence. Potency, µM (titrated, usually from 57.1 µM), for inactives: top-dose activity change, negative = inhibition, most hits filed as inhibitors. actives 0.23% (n = 390,000). AID 743255, 2014; note: potency is the fitted concentration of half-maximal effect; nearly all actives have a fitted effect of over 60% in size
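USP1/UAF1 complex at 1 nM was preincubated with compound for 15 min at room temperature, then Ub-Rho substrate (150nM final) was added. Fluorescence (480/540 nm) was read kinetically, 6 reads every 60 seconds.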
Tau FP inhib = qHTS for Inhibitors of Tau Fibril Formation, Fluorescence Polarization; Microtubule-associated protein tau (Homo sapiens), P10636; AID 1468, 2008; actives 0.39% (n = 280,000); K18 P301L tau heparin fibrillization, Alexa594 FP, 6 h; Potency, µM (series often up to 57.7 µM), for the others: at the top dose activity, negative = inhibition, most hits filed as inhibitors; note: potency is the fitted concentration of half-maximal effect; nearly all actives have a fitted effect of over 55% in size
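Steps: dispense K18 P301L tau (15 uM plus 0.24 uM Alexa 594 tracer, final) in pH 7 sodium acetate; add compound; add heparin (20 uM final); incubate 6 hr, 37 C; add ThT (30 uM final); after 1 hr ambient, read FP.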
* = called active by the depositor; ? = inconclusive; · = no result given; [ ] = remark or other dose. Unless noted, calls come from the whole dose curve; as a rule, active = well fitted curve in the direction sought with a large enough effect; inconclusive = small, poorly fitted or top-dose-only effect, or another doubt; inactive = no such curve, though single readings can be large; an effect the other way counts as inactive or inconclusive. % is set by controls: 0 for no effect and ±100 for the full control effect.

SMILES	Tau fluor counter	FBPA coupling cs	Tau fibril ThT	USP1 inh	Tau FP inhib
CCCCn1c(=O)[nH]c2nc3cc(N)ccc3nc2c1=O	-7%	-53*	3%	28µM*	-12%
CC(C)S(=O)(=O)c1csc(NC(=O)Nc2cc(Cl)ccc2Cl)c1Cl	?	-15	2%	-24%	22µM*
CCN(C/C=C/C#CC(C)(C)C)Cc1cccc(OCc2cc(-c3ccsc3)cs2)c1	·	-4	·	·	·
COc1cccc(C2C(C(=O)Nc3ccc(Cl)cc3)=C(C)Nc3c(C(=O)Nc4ccccc4)cnn32)c1OC (centres undefined)	-21%	·	-3%	-17%	?
Oc1ccc(Nc2ccnc3cc(Cl)ccc23)cc1	-24%	-2	?	-11%	-6%
CSc1ccccc1NC(=O)c1ccc(N2CCCC2=O)cc1	·	·	·	-14%	·
CCCC(CCC)C(=O)Nc1cccc(-c2cn3cccnc3n2)c1	-20%	·	-2%	13%	-5%
Nc1n[nH]c2cccc(Cl)c12	-15%	0	-14%	-6%	-3%
Cc1ccc2nc(-c3ccccc3O)c(Nc3ccc4c(c3)OCCO4)n2c1	7.1µM*[quencher]	-2	?	-17%	10%
N#C/C(=C\c1ccc(-c2cccc([N+](=O)[O-])c2)o1)C(=O)Nc1nc(-c2cccs2)cs1	?	0	2µM*	-10%	15%
CCOc1cccc(NC(=O)CSc2ncc(-c3ccccc3)[nH]2)c1	?	·	?	-7%	1%
CCOC(=O)c1sc(NC(=O)CSc2nc(C)cc(-c3ccccc3)n2)c(C#N)c1C	?	5	35µM*	-3%	?
COc1ccc(NC(=O)CSc2nc(-c3ccc(OC)cc3)[nH]c2-c2ccc(OC)cc2)cc1	8.9µM*[quencher]	·	-11%	-4%	7%
CCN1CCOC(=O)C1CC(=O)Nc1cc(Cl)ccc1C (centres undefined)	-14%	·	?	-15%	-4%
O=C(O)c1cccc(C(=O)O)n1	-2%	-80*	-13%	·	-9%
C=CC1=C2C=C(C3CC3)N(CCCCO)C=C2C(=O)C(C)(OC(=O)c2ccco2)C1=O (centres undefined)	-9%[11.6 µM]	-42*	?	·	?
O=C(N/N=C/C(Br)=C/c1ccccc1)c1ccncc1	-19%	-2	?	-4%	?
CC1(OC(=O)CCc2ccccc2)C(=O)C=C2C=C(c3ccsc3)OC=C2C1=O (centres undefined)	-11%	5	25µM*	·	?
COc1ccc2c(c1)Cc1sc(NC(C)=O)nc1-2	?	-31*	32µM*	?	?
CC(=O)Nc1cccc(-c2nnc(SCC(=O)c3cc([N+](=O)[O-])ccc3Br)o2)c1	14µM*[quencher]	·	?	12%	-19%
C/C(=N\OCc1nc2ccccc2c(=O)n1/N=C/c1cc(C)cc([N+](=O)[O-])c1O)c1ccccc1	?	-3	4µM*	-15%	-2%
CCOc1ccc(NS(=O)(=O)c2ccc3[nH]cc(C(=O)NCc4ccccc4)c(=O)c3c2)cc1	?	·	-3%	-9%	3.5µM*
Cc1[nH]c2ccccc2c1/C=N/NC(=O)c1cc(-c2ccccc2)n[nH]1	16µM*[quencher]	-1	·	-23%	?
C=CCN1C(=O)C(CC(=O)O)SC1=Nc1ccc(N=Nc2ccccc2)cc1 (centres undefined)	-16%	4	11µM*	0%	7%
CN1c2ccccc2C(C)(C)[C@]12C=Cc1cc(O)ccc1O2	?	-9	22µM*	-27%	-1%
SMILES	Tau fluor counter	FBPA coupling cs	Tau fibril ThT	USP1 inh	Tau FP inhib
CC1=C(C)C(=O)N(c2ccccn2)C1=O	5%	1	-2%	-19%	-1%
CN(Cc1ccco1)c1ccnc(-c2ccoc2)n1	?	0	22µM*	·	?
COc1ccccc1C(C)Nc1ccc(S(=O)(=O)N2CCN(C)CC2)cc1[N+](=O)[O-] (centres undefined)	·	·	·	-23%	·
CCc1ccccc1NC(=O)c1cc(S(=O)(=O)N2CCCc3ccccc32)ccc1F	-25%	·	-11%	-27%	-6%
COc1ccc2c(c1)O[C@@H](c1cccc(C(F)(F)F)c1)[C@H](OC(=O)NCc1ccc3c(c1)OCO3)C2=O	-14%	-2	-3%	·	1%
Cc1cc(SCC(=O)NN=C2CCN(C(C)C)CC2)c(C)cc1Br	-4%	-1	-10%	4%	-3%
NS(=O)(=O)c1ccc(N/N=C/c2cn(-c3ccccc3)nc2-c2ccccc2)c([N+](=O)[O-])c1	18µM*[quencher]	0	16µM*	-8%	4%
NS(=O)(=O)c1ccc2c(c1)C(=NO)c1cc(S(N)(=O)=O)ccc1-2	·	1	·	-20%	·
COc1ccc(NC(=O)Cn2c(=O)n(Cc3nc(-c4ccccc4)no3)c(=O)c3ccccc32)cc1Cl	-6%	·	?	0%	?
Cc1ccc(NC(=O)CN2C(=O)COc3ccc(S(=O)(=O)N4CCOCC4)cc32)cc1N(C)C	-14%	3	-16%	-16%	-5%
COc1ccc(-c2cnnc(N/N=C/c3ccc(-c4ccc([N+](=O)[O-])cc4)o3)n2)cc1	16%	-4	10%	-25%	8%
CC(=O)c1ccc(N2CCN(c3ncccn3)CC2)c([N+](=O)[O-])c1	·	1	·	-11%	·
CC(=O)Oc1cccc2c1C(=O)C1CC=CC(OC(C)=O)C1C2=O (centres undefined)	·	·	·	-19%	·
Cc1ccc2c(c1C)NC(C(=O)O)C1CC=CC21 (centres undefined)	?	-6	11µM*	?	?
O=P(NCc1ccccc1)(OCc1ccccc1)OCc1ccccc1	·	·	·	-14%	·
CCOc1ccc(NC(=S)Nc2ccc3nsnc3c2)cc1	14µM*[quencher]	-28	2.5µM*	28µM*	?
Cn1c(CNc2ccc(Cl)cc2)nc2ccccc21	-17%	-3	?	-3%	2%
COc1c(C2=CC(=O)N(C)C2=O)c2c(n1C)C(=O)c1ccccc1C2=O	18µM*[quencher]	-35*	14µM*	·	-12%

Assay outcomes as filed in PubChem BioAssay.
